Structures are written as SMILES. In all, about 39,000 compounds went through this assay and about 3,300 (8.5%) were called active. The sample holds actives, similar compounds and a random draw of the others, so the mix is not that of the screen.

The subject of the experiment is HepG2. Description: cytotoxicity call (relative viability < 0.9). The following applies: 10 µM.
For `COc1ccc(S(=O)(=O)N(C)C[C@@H]2Oc3c(NS(=O)(=O)c4ccc(F)cc4)cccc3C(=O)N([C@H](C)CO)C[C@H]2C)cc1`, the cytotoxicity call was “inactive”.

As to `C[C@H]1CN([C@@H](C)CO)C(=O)c2cccc(NS(=O)(=O)c3ccc(Cl)cc3)c2O[C@@H]1CN(C)Cc1ccc(Cl)c(Cl)c1`, the cytotoxicity call is “active”. For `Cc1noc(C)c1S(=O)(=O)Nc1ccc2c(c1)C(=O)N([C@H](C)CO)C[C@@H](C)[C@H](CN(C)Cc1ccc(-c3ccccc3)cc1)O2`, the cytotoxicity call is “inactive”. Then `NCc1c(Cl)cccc1Cl`, with “inactive”; and `CC(=O)Nc1ncc(CN2CCOCC2)s1`, with “inactive”; and `O=C(C[C@@H]1CC[C@H]2[C@@H](COC[C@@H](O)CN2S(=O)(=O)c2ccc(F)cc2)O1)N[C@@H]1CCN(Cc2ccccc2)C1`, with “inactive”. Then `C[C@H](CO)N1C[C@H](C)[C@H](CN(C)C(=O)Nc2ccc(F)cc2)OCCCC[C@H](C)Oc2ccc(NC(=O)CCCN(C)C)cc2C1=O`, with “inactive”. In the case of `Cc1ccc(S(=O)(=O)Nc2ccc3c(c2)C(=O)N([C@@H](C)CO)C[C@H](C)[C@@H](CN(C)C(=O)Nc2ccc(F)cc2)OCCCC[C@H](C)O3)cc1`, the cytotoxicity call was “inactive”. As for `O=C(CCCCCCC(=O)Nc1ccc([C@H]2C[C@H](c3ccccc3)O[C@H](c3ccccc3)O2)cc1)NO`, the entry is “inactive”; as for `CCc1nc2ccc(C(=O)Nc3ccc(OC)c(OC)c3)cn2c1N(CC)Cc1cccc(Br)c1`, “inactive”; as for `Cc1cccn2c(=O)c3cc(S(=O)(=O)c4ccc(Br)cc4)c(=N)n(CCCN4CCOCC4)c3nc12`, “inactive”. For `C[C@@H]1CN([C@H](C)CO)C(=O)c2cc(NC(=O)Nc3ccc(C(F)(F)F)cc3)ccc2O[C@H]1CN(C)C(=O)NC1CCCCC1`, the cytotoxicity call was “inactive”.

Consider `Cc1noc(C)c1S(=O)(=O)Nc1ccc2c(c1)CC(=O)N([C@H](C)CO)C[C@@H](C)[C@@H](CN(C)S(=O)(=O)c1ccc(Cl)cc1)O2`, for which the cytotoxicity call is “inactive”. As for `C[C@H](CO)N1C[C@H](C)[C@H](CN(C)Cc2ccc(Cl)c(Cl)c2)Oc2ccc(NC(=O)Nc3ccc(F)cc3)cc2CC1=O`, the entry is “active”; as for `Cc1ccc(S(=O)(=O)Nc2ccc3c(c2)C(=O)N([C@H](C)CO)C[C@H](C)[C@@H](CN(C)S(=O)(=O)c2ccc(Cl)cc2)OCCCC[C@H](C)O3)cc1`, “active”. In the case of `COc1ccc2nc3ccc(Cl)cc3c(SCCCN)c2c1`, the cytotoxicity call was “inactive”.

Consider `CN(Cc1cnc2nc(N)nc(N)c2n1)c1ccc(C(=O)NC(CCC(=O)O)C(=O)O)cc1.O` (stereo not given), for which the cytotoxicity call is “active”. For the compound `COc1ccc(CN(C)C[C@@H]2OCCCC[C@H](C)Oc3ccc(NC(=O)NC4CCCCC4)cc3C(=O)N([C@H](C)CO)C[C@@H]2C)cc1`, the cytotoxicity call was “inactive”. As for `C[C@@H]1CN([C@@H](C)CO)C(=O)c2cc(C#Cc3cccnc3)cnc2O[C@H]1CN(C)S(=O)(=O)c1ccccc1F`, the entry is “inactive”; as for `COc1ccc(S(=O)(=O)Nc2ccc3c(c2)C(=O)N([C@H](C)CO)C[C@H](C)[C@@H](CN(C)S(=O)(=O)c2ccc(Cl)cc2)OCCCC[C@@H](C)O3)cc1`, “active”. As for `Cc1ccc(S(=O)(=O)N(C)C[C@@H]2Oc3ccc(NC(=O)Nc4cccc5ccccc45)cc3CC(=O)N([C@H](C)CO)C[C@@H]2C)cc1`, the entry is “active”; as for `C=C1C(=O)OC2C1CCC(C)=CCCC1(C)OC21` (stereo not given), “active”. As for `Cc1ccc(S(=O)(=O)Nc2cccc3c2O[C@@H](CN(C)S(=O)(=O)c2ccc(F)cc2)[C@@H](C)CN([C@@H](C)CO)C3=O)cc1`, the entry is “inactive”.

As for `O=C(NCCO[N+](=O)[O-])c1cccnc1` [listing 1 of 2 here], the cytotoxicity call is “active”. Then `Cc1noc(C)c1S(=O)(=O)N(C)C[C@H]1OCCCC[C@H](C)Oc2ccc(NC(=O)Nc3ccccc3)cc2C(=O)N([C@H](C)CO)C[C@@H]1C`, with “inactive”. Then `O=C(NCCO[N+](=O)[O-])c1cccnc1` [listing 2 of 2 here], with “inactive”; and `C[C@@H]1CN([C@@H](C)CO)S(=O)(=O)c2ccc(-c3ccc(F)cc3)cc2O[C@H]1CN(C)S(C)(=O)=O`, with “inactive”. Take `CC(C)=CCC[C@@H](C)CCO`: the cytotoxicity call is “inactive”.

On to `C[C@@H]1CCCCO[C@@H](CN(C)Cc2ccc3c(c2)OCO3)[C@@H](C)CN([C@H](C)CO)C(=O)c2cc(NC(=O)Nc3ccc(F)cc3)ccc2O1`, for which the cytotoxicity call was “inactive”. As for `C[C@@H]1CN([C@@H](C)CO)C(=O)c2c(c3ccccc3n2C)-c2ccccc2CO[C@H]1CN(C)C(=O)NC1CCCCC1`, the entry is “inactive”; as for `CCCN(C)C[C@@H]1Oc2cc(C#Cc3cccc(OC)c3)ccc2S(=O)(=O)N([C@H](C)CO)C[C@@H]1C`, “inactive”. As to `CC(C)[C@@H](N)C(=O)O`, the cytotoxicity call is “inactive”.

As to `CCN1C(=O)S/C(=C\C(=O)O)C1=O`, the cytotoxicity call is “inactive”. As to `Cc1ccc(O)cc1`, the cytotoxicity call is “inactive”. As to `CC(C)NC(=O)Nc1ccc2c(c1)C(=O)N([C@@H](C)CO)C[C@@H](C)[C@@H](CN(C)Cc1ccc(Oc3ccccc3)cc1)O2`, the cytotoxicity call was “inactive”. As for `C[C@@H]1CN([C@H](C)CO)C(=O)c2cc(NS(=O)(=O)c3cn(C)cn3)ccc2O[C@@H](C)CCCCO[C@H]1CN(C)S(=O)(=O)c1cn(C)cn1`, the entry is “inactive”. Then `Cc1ccc(S(=O)(=O)N(C)C[C@H]2OCCCC[C@@H](C)Oc3ccc(NC(=O)Nc4ccc(F)cc4)cc3C(=O)N([C@@H](C)CO)C[C@@H]2C)cc1`, with “inactive”; and `Cc1ccc(S(=O)(=O)N(C)C[C@H]2Oc3ccc(NC(=O)Nc4cccc5ccccc45)cc3CC(=O)N([C@@H](C)CO)C[C@H]2C)cc1`, with “inactive”; and `C[C@H](CO)N1C[C@H](C)[C@H](CN(C)C(=O)Nc2ccc(C(F)(F)F)cc2)OCCCC[C@H](C)Oc2ccc(NS(=O)(=O)c3ccccc3)cc2C1=O`, with “inactive”. Then `C[C@H]1CN([C@@H](C)CO)C(=O)c2cccc(NC(=O)C3CC3)c2O[C@H]1CN(C)Cc1ccc(Oc2ccccc2)cc1`, with “inactive”; and `Cc1noc(C)c1S(=O)(=O)N(C)C[C@H]1OCCCC[C@@H](C)Oc2ccc(N(C)C)cc2C(=O)N([C@H](C)CO)C[C@@H]1C`, with “inactive”.

As for `CCS(=O)(=O)N1CC[C@]2(CC1)CN([C@@H](CO)c1c2c2ccc(cc2n1C)OC)C(=O)Nc1c(noc1C)C`, the cytotoxicity call is “inactive”. As for `C[C@H](CO)N1C[C@H](C)[C@@H](CN(C)Cc2ccc(C(=O)O)cc2)Oc2ccc(NC(=O)Nc3cccc4ccccc34)cc2CC1=O`, the entry is “inactive”; as for `Cc1noc(C)c1NC(=O)Nc1ccc2c(c1)CC(=O)N([C@@H](C)CO)C[C@@H](C)[C@H](CN(C)S(=O)(=O)c1cn(C)cn1)O2`, “inactive”. With `C[C@@H]1CCCCO[C@@H](CN(C)S(=O)(=O)c2ccccc2)[C@@H](C)CN([C@H](C)CO)C(=O)c2cc(NC(=O)NC3CCCCC3)ccc2O1`, the cytotoxicity call is “inactive”. As for `COc1ccc(CN(C)C[C@H]2Oc3c(NC(=O)CCCCCC(=O)Nc4ccccc4N)cccc3C(=O)N([C@@H](C)CO)C[C@@H]2C)cc1`, the cytotoxicity call was “active”. Then `Cc1ccc(S(=O)(=O)N(C)C[C@H]2OCCCC[C@@H](C)Oc3ccc(NC(=O)Nc4ccc(F)cc4)cc3C(=O)N([C@@H](C)CO)C[C@H]2C)cc1`, with “active”; and `Cc1ccc(S(=O)(=O)N(C)C[C@H]2OCCCC[C@@H](C)Oc3ccc(NS(=O)(=O)c4ccc(Cl)cc4)cc3C(=O)N([C@H](C)CO)C[C@@H]2C)cc1`, with “inactive”; and `O=S1(=O)CC=CC1`, with “inactive”. Then `CCC(=O)OCC(=O)C1(OC(=O)CC)C(C)CC2C3CCC4=CC(=O)C=CC4(C)C3(F)C(O)CC21C` (stereo not given), with “inactive”; and `C[C@H](CO)N1C[C@H](C)[C@H](CN(C)S(=O)(=O)c2ccc(C#N)cc2)Oc2ncc(C#CC(C)(C)O)cc2C1=O`, with “inactive”. Consider `C[C@@H]1CCCCO[C@@H](CN(C)S(=O)(=O)c2ccccc2)[C@H](C)CN([C@H](C)CO)C(=O)c2cc(NC(=O)Nc3ccc(C(F)(F)F)cc3)ccc2O1`, for which the cytotoxicity call is “inactive”. Then `C[C@H](CO)N1C[C@H](C)[C@@H](CN(C)S(=O)(=O)c2cn(C)cn2)OCCCC[C@H](C)Oc2ccc(NC(=O)CCCN(C)C)cc2C1=O`, with “inactive”; and `Cc1noc(C)c1S(=O)(=O)Nc1ccc2c(c1)C(=O)N([C@@H](C)CO)C[C@@H](C)[C@@H](CN(C)C(=O)Nc1ccc(F)cc1)OCCCC[C@@H](C)O2`, with “inactive”.

With `CCc1cccc(NC(=O)O[C@H]2[C@H](OC(=O)Nc3ccccc3-c3ccccc3)[C@H](OC(=O)Nc3ccccc3-c3ccccc3)[C@@H](OC)O[C@@H]2CO)c1`, the cytotoxicity call was “inactive”. As for `C[C@H](CO)N1C[C@H](C)[C@@H](CN(C)Cc2ccc(Oc3ccccc3)cc2)Oc2ccc(NC(=O)CCC(F)(F)F)cc2C1=O`, the entry is “inactive”; as for `C[C@@H]1CN([C@H](C)CO)C(=O)c2cccc(NC(=O)c3ccncc3)c2O[C@H]1CN(C)Cc1ccc2c(c1)OCO2`, “inactive”. As for `C[C@@H]1CN([C@H](C)CO)C(=O)c2cc(-c3cncnc3)cnc2O[C@@H]1CN(C)C(=O)CN1CCOCC1`, the entry is “inactive”. Take `C[C@H]1CN([C@@H](C)CO)C(=O)c2cccc(NC(=O)C3CC3)c2O[C@H]1CN(C)Cc1ccc2c(c1)OCO2`: the cytotoxicity call is “inactive”. In the case of `C[C@@H]1CN([C@@H](C)CO)C(=O)Cc2cc(NC(=O)Nc3ccc(F)cc3)ccc2O[C@@H]1CN(C)Cc1ccc(-c2ccccc2)cc1`, the cytotoxicity call was “active”. Regarding `COc1ccc(NC(=O)N(C)C[C@@H]2OCCCC[C@@H](C)Oc3ccc(NC(=O)Nc4ccc(F)cc4)cc3C(=O)N([C@H](C)CO)C[C@H]2C)cc1`, the cytotoxicity call was “inactive”.

These data come from the antibiotic and cytotoxicity screens of Wong et al. (2023).
